Reference: ChEMBL document CHEMBL3988442, “University of Dundee, Small-Polar-MMV Screening Library” (2021)
For part of these data: Measured potencies and affinities stand elsewhere.

How the values were obtained:
Design in all cases: scale not given: direction of the effect not stated beside the values
[1] = biological target: Protein translocase subunit SecA (Escherichia coli (strain K12)) (UniProt P10408); assay: Assay to Identify E. coli SecA ATPase Inhibitors; type: functional; settings: 30 µM
Chain of Protein translocase subunit SecA (Escherichia coli (strain K12)) (P10408 whole entry): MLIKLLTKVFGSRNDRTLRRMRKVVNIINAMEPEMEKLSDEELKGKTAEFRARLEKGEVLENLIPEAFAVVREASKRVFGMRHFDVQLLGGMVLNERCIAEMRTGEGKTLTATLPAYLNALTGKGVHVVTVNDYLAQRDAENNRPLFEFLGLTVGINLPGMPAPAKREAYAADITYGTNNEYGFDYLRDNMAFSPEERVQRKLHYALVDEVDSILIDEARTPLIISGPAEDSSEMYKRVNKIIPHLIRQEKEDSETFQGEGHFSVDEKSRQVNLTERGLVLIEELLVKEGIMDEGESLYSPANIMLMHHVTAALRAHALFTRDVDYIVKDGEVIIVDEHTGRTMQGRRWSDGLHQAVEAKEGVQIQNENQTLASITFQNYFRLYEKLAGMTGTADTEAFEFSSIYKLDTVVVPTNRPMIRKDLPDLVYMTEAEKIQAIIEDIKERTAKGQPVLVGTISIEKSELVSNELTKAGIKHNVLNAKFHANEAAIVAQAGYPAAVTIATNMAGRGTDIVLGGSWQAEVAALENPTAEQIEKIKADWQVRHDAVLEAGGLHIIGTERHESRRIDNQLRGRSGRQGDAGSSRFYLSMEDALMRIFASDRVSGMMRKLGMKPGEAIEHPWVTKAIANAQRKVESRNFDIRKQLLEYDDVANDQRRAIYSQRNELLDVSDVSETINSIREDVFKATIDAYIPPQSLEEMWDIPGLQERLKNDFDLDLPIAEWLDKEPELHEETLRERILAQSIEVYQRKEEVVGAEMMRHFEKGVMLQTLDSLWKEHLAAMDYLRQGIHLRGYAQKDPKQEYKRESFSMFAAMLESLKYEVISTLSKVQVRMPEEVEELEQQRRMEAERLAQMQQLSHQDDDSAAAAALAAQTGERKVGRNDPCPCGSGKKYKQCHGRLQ

[2] = biological target: T1, Ubiquitin-activating enzyme e1, putative (Leishmania donovani (strain BPK282A1)) (UniProt E9BSI1); assay: Leishmania donovani Ubiquitin Activating Enzyme (LdE1); type: functional; settings: 30 µM
T1 sequence (whole entry): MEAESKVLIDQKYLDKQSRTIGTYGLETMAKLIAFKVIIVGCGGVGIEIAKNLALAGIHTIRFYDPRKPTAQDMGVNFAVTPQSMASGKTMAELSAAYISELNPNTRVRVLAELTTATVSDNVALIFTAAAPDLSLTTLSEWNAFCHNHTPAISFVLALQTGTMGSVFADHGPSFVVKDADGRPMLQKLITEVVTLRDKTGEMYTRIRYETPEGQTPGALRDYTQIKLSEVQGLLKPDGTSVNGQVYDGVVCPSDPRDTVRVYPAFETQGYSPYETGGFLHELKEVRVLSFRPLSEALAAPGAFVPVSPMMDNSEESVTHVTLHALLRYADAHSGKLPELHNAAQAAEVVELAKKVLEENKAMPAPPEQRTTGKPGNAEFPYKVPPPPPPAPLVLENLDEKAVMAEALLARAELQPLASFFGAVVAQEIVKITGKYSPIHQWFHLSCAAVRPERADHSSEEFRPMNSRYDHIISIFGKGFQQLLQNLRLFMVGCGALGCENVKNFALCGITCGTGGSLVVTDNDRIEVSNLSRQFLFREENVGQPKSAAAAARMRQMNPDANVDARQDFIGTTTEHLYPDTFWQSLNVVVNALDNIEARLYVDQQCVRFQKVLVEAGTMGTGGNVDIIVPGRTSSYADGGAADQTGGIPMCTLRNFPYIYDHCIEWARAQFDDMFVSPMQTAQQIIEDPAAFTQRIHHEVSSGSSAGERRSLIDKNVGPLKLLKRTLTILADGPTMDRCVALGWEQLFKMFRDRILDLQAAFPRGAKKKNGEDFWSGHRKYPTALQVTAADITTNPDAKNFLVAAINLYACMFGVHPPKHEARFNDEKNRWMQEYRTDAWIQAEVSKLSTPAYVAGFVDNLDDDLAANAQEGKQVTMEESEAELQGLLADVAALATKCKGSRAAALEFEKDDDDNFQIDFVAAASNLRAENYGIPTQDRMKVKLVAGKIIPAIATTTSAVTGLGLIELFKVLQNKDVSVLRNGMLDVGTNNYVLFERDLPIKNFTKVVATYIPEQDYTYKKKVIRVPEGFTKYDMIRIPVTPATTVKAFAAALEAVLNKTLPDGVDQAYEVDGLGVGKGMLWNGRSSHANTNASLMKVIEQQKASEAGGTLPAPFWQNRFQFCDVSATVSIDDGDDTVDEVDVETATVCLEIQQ

[3] = biological target: AMP-activated protein kinase, AMPK (Homo sapiens) (UniProt P54646+O43741+P54619+Q9UGJ0+Q9Y478+Q13131+Q9UGI9); assay: AMP-dependent Kinase enzyme assay. An in vitro enzyme assay that detects ADP turnover that is directly proportional to AMPK activity. This uses naive AMPK that is activated during the assay with MK-8722; type: functional; settings: 30 µM
[4] = biological target: Sialic acid-binding Ig-like lectin 9 (Homo sapiens) (UniProt Q9Y336); assay: Hs-Siglec9 ALPHAscreen SOP 20170721; settings: 10 µM
Chain of Sialic acid-binding Ig-like lectin 9 (Homo sapiens) (Q9Y336 whole entry): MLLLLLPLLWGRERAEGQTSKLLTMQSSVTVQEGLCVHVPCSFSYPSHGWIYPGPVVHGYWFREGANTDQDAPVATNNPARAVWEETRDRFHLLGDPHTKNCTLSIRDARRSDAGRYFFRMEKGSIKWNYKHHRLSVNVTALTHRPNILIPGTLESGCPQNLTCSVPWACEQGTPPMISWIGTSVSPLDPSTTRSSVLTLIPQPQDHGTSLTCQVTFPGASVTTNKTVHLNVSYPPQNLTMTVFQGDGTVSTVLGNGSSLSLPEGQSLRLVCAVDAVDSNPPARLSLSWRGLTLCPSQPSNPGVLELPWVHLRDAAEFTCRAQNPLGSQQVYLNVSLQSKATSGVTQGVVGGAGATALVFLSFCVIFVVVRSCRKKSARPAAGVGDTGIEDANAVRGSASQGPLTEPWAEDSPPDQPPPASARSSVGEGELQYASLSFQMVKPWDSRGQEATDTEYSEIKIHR

Trypanosoma cruzi = assay: Trypanosoma cruzi phosphomannomutase and mannose-1-phosphate guanylyltransferase assay; type: functional; settings: 10 µM
[5] = biological target: T2, Arginase-2, mitochondrial (Homo sapiens) (UniProt P78540); assay: in vitro enzyme assay to detect the production of urea directly proportional to the activity of Arginase II; type: functional; settings: 33.3 µM; also: in the data most compounds retested in dose-response had high values
T2 sequence (whole entry): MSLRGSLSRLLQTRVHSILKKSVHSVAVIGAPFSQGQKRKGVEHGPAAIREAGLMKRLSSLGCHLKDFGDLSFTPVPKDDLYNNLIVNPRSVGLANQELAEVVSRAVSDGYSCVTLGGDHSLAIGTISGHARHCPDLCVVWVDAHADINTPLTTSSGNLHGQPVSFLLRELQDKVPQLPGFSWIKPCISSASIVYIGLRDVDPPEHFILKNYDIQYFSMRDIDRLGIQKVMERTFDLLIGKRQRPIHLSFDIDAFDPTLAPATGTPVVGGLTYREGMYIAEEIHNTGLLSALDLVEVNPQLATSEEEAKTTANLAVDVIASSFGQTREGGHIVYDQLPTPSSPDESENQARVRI

[6] = biological target: T3, Proteasome subunit beta (Trypanosoma cruzi) (UniProt O96673); assay: Trypanosoma cruzi proteasome chymotrypsin-like activity (TcProtChymo) assay.; also: in the data most compounds retested in dose-response had high values; type: functional; settings: 9.37 µM
T3 sequence (whole entry): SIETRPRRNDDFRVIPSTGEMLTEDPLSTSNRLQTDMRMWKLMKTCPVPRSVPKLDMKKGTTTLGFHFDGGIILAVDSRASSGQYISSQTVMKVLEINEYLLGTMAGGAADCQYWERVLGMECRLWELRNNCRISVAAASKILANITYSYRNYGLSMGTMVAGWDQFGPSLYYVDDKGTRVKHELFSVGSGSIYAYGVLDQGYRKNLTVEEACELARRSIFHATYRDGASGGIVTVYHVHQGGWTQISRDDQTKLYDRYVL

Homo sapiens = organism: Homo sapiens; assay: To identify inhibition of the IFN signalling (Jak-Stat) pathway via expression of an eGFP reporter gene under the control of an IFN-stimulated response element (ISRE) containing MxA promoter.; type: functional; settings: 30 µM
[7] = biological target: T4, Tyrosyl-tRNA synthetase, putative (Trypanosoma cruzi (strain CL Brener)) (UniProt Q4DSP6); assay: Trypanosoma cruzi tyrosyl tRNA synthetase (TcYRS) _High Tyrosine SOP; type: functional; settings: 30 µM; also: in the data most compounds retested in dose-response had high values
T4 sequence (whole entry): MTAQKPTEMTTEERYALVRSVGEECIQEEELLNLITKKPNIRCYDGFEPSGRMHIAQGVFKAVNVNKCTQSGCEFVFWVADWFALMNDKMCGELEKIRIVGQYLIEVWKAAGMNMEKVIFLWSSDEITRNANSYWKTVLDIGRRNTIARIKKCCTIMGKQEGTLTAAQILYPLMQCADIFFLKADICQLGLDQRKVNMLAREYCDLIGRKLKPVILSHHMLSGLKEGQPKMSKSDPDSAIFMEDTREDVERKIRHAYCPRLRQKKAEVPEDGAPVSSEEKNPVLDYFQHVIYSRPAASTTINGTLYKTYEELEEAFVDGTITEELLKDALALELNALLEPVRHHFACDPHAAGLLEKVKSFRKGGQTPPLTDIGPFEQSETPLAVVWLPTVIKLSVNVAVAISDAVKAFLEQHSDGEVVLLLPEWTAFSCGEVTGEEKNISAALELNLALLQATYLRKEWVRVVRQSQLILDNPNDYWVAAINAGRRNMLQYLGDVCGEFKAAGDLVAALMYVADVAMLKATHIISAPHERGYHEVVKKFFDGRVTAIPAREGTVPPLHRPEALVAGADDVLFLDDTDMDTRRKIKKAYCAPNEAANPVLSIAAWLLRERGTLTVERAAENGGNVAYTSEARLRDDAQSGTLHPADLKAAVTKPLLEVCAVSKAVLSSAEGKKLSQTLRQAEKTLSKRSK

[8] = biological target: T4, Tyrosyl-tRNA synthetase, putative (Trypanosoma cruzi (strain CL Brener)); assay: Trypanosoma cruzi tyrosyl tRNA synthetase (TcYRS) SOP; type: functional; settings: 30 µM
[9] = biological target: Chromo domain-containing protein 1 (Saccharomyces cerevisiae (strain ATCC 204508 / S288c) (Baker's yeast)) (UniProt P32657); assay: ScCHD-1 Enzyme Inhibition Assay; type: functional; settings: 30 µM; also: in the data most compounds retested in dose-response had high values
Chain of Chromo domain-containing protein 1 (Saccharomyces cerevisiae (strain ATCC 204508 / S288c) (Baker's yeast)) (P32657 whole entry, the tested form may be a part): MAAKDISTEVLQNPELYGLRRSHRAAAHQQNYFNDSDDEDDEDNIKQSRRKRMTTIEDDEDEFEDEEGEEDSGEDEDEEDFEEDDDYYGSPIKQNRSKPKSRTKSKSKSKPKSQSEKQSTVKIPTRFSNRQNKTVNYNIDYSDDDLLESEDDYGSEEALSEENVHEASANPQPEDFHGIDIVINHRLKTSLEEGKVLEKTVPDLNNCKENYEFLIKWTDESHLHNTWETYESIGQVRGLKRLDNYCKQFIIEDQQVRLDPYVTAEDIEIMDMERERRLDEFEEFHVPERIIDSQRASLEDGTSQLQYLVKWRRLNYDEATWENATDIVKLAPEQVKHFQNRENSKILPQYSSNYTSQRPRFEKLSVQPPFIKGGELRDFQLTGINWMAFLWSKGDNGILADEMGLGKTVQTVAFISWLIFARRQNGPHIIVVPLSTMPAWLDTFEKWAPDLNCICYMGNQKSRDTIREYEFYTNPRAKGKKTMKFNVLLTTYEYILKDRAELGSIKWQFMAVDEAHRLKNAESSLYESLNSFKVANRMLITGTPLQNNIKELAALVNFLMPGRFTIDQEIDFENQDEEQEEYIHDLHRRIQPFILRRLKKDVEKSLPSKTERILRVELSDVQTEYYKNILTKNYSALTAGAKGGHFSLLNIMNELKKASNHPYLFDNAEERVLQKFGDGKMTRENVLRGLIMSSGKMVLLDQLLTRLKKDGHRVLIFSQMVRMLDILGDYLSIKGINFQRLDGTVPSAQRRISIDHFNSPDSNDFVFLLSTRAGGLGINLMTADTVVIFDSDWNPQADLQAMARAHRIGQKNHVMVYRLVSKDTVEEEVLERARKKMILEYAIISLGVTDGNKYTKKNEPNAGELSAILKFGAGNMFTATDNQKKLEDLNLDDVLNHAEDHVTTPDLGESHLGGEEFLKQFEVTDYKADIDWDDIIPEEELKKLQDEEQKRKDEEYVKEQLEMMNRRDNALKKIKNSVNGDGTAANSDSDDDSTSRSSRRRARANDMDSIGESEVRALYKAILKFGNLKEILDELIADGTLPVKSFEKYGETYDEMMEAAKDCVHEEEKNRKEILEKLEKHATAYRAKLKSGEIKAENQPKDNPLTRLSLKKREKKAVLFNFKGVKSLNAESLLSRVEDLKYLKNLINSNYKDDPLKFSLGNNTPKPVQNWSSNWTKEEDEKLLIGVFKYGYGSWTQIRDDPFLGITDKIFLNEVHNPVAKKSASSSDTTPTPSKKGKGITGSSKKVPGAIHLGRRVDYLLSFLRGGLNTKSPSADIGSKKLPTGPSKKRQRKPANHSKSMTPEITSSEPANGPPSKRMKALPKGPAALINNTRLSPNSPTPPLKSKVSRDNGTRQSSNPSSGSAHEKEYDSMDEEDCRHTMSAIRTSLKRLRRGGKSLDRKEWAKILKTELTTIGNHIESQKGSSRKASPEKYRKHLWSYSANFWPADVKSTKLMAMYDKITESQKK

Row | SMILES | Percent Effect [1] [%] | Percent Effect [2] [%] | Percent Effect [3] [%] | Percent Effect [4] [%] | Percent Effect (Trypanosoma cruzi) [%] | Percent Effect [5] [%] | Percent Effect [6] [%] | Percent Effect (Homo sapiens) [%] | Percent Effect [7] [%] | Percent Effect [8] [%] | Percent Effect [9] [%]
1 | CCC1=N[C@@]2(CC[C@@H]3CN(C(=O)Nc4ccc(F)cc4)C[C@@H]32)C(=O)N1 | -5.91 | 5.41 | -0.761 | -2.41 | 7.42 | -2.5 | 13.1 | -26.3 | 7.92 | 8.54 | -6.29
2 | Cc1cc(-c2cnn(CCNC(=O)c3cccnc3)c2C2CC2)on1 | -4.86 | 4.05 | 7.97 | 2.6 | -0.395 | -3.48 | -1.09 | 7.9 | 5.38 | 9.09 | 1.21
3 | O=C(CCn1cncn1)NC1(c2cccc(Br)c2)CCC1 | -3.55 | 20.8 | 1.67 | 13.7 | 3.44 | 1.38 | 10.5 | -1.82 | 3.23 | 16.1 | -9.17
4 | CC(C)c1nnc2n1CCN(CC(=O)Nc1nncs1)C2 | -0.203 | 13 | 1.97 | -3.59 | 5.19 | 5.68 | 8 | -15.7 | 2.86 | 14.1 | -14.6
5 | Cc1cnn(CC2CN(c3ncnc4ccsc34)CCO2)c1 (stereo unspecified) | -2.74 | 2.7 | 4.84 | -10 | 6.05 | -2.5 | 19.7 | 75.7 | 11.9 | 15.8 | -0.587
6 | COCC(=O)N1CCC(c2nc3ccc(N4CCCC4)cn3n2)CC1 | -3.58 | 5.48 | -210 | 5.8 | -4.96 | 1.2 | 10 | -9.84 | 7.29 | 11.1 | -3.02
7 | CCC(=O)NCC(=O)NCc1cc(Br)ccc1OC(F)F | -3.84 | 18.7 | -6.58 | 53.5 | 3.41 | 18.8 | 7.15 | -3.97 | 7.1 | 18.5 | -8.96
8 | Cc1nccc([C@@H]2C[C@@H]3CCN(S(C)(=O)=O)C[C@H]3O2)n1 | -4.82 | 8.11 | -5.02 | 10.6 | 7.14 | -0.744 | 7.64 | 6.16 | 8.6 | 13.6 | -3.19
9 | O=C(Nc1ccc(F)cc1)N1C[C@H]2C[C@H](C(=O)N3CCOCC3)[C@@H](C1)O2 | -1.74 | 7.79 | 3.92 | 3.78 | 0.493 | 4.52 | 2.44 | 29.3 | 4.23 | 14.1 | -6.94
10 | CC(=O)N(C)c1nc(CN2CCOC(Cn3cc(C)cn3)C2)cs1 (stereo unspecified) | -1.65 | 28.6 | -5.25 | -17.3 | 3.82 | -6.95 | 17.4 | 16.8 | 8.57 | 30.6 | -22.3
11 | CCNC(=O)[C@@H]1C[C@H](NC(=O)c2ccccc2C#N)CN1CCCSC | -6.15 | -2.74 | -0.485 | 8.44 | 0.794 | 0.399 | 11.4 | -3.71 | 2.08 | 18.5 | 1.18
12 | CCn1nc(C)c2ncnc(NCC(=O)N3CCOCC3)c21 | -1.89 | 9.33 | -3.08 | 10.4 | 2.55 | -8.28 | 14.4 | 30.3 | -28.6 | 5.13 | -9.1
13 | O=C(c1cc(=O)[nH]c(=O)[nH]1)N1CCCCC1c1nc2cc(F)ccc2[nH]1 (stereo unspecified) | -4.1 | 1.39 | 2.15 | -1.84 | 1.07 | 3.97 | 6.14 | -12.1 | 3.16 | 7.69 | -2.87
14 | O=C1CN(Cc2nnc(-c3ccccc3Br)o2)CCN1 | -1.52 | 9.72 | 0.225 | -0.91 | 2.43 | 2.65 | 25.1 | -21.9 | 1.05 | 7.69 | -3.03
15 | O=C(CCNC(=O)c1ccoc1)Nc1c(F)cccc1F | 0.646 | 18.2 | -4.32 | 5.34 | -2.84 | 4.42 | 18.8 | 14 | 6.67 | 21.2 | -3.32
16 | c1ccc(CN2CCCC(c3nccnc3-n3ccnc3)C2)cc1 (stereo unspecified) | -1.15 | 10.7 | 4.45 | -1.75 | 0.591 | -0.233 | 14.5 | 7.14 | 5.32 | 6.41 | -0.742
17 | Cc1nc(CNCC2CCCN2c2cccnn2)no1 (stereo unspecified) | -3.3 | -13 | -11.2 | -6.04 | 8.32 | -6.53 | 15.6 | -2.13 | 9.52 | 14.1 | -23.1
18 | CN(C)CCn1c(=O)oc2ccc(NC(=O)c3cc(Cl)c[nH]3)cc21 | -3.23 | 2.67 | 0.098 | 6.1 | -3.41 | 4.17 | 13.6 | 10.7 | 19.1 | 21 | -7.97
19 | Cn1cc(C(=O)Nc2ccc3c(c2)CN(C(=O)c2ccco2)CC3)nn1 | -2.6 | 7.79 | 7.19 | 9.07 | 3.65 | -5.81 | 7.66 | 0.998 | 4.23 | 11.5 | -7.06
20 | CCN(C(c1cccnc1)c1ccc2c(c1)CCO2)S(C)(=O)=O (stereo unspecified) | -3.35 | 5.48 | -1.35 | 6.82 | 6.75 | -6.79 | 3.17 | 4.95 | 1.04 | 8.64 | -2.4
21 | CC(C)n1ccnc1C1CCCN(c2ccnc3ccccc23)C1 (stereo unspecified) | -5.45 | 2.67 | 3.66 | 2 | -0.487 | -1.04 | 1.57 | 53.9 | 7.1 | 6.17 | -6.66
